aSyn rescue: alpha-synuclein toxicity inhibition in yeast; Potency, µM (doses to about 46.1 µM), inactives show top-dose growth rescue (activation), most hits filed as activators; 370,000 tested, 0.14% active; Yeast expressing alpha-synuclein, growth rescue, BacTiter-Glo, 24 h; also: % of control where 0% means no effect; nearly all actives have a fitted effect of over 65% in size
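Screening used galactose-induced yeast with toxic alpha-synuclein levels, exposed to compound for 24 hr at 30 deg C. Cell growth, read with BacTiter-Glo luminescence, gave the measured signal.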
TDP-43 yeast inh: rescues yeast growth from TDP-43 toxicity; TDP-43 expressing yeast growth rescue, BacTiter-Glo, 24 h; 410,000 tested, 1.8% active; Potency, µM (highest dose often 46.1 µM), without a hit: at the highest dose growth rescue (activation), hits mostly activators; also: % of control where 0% means no effect; nearly all actives have a fitted effect of over 50% in size
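Growth rescue of TDP-43-toxic yeast measured as ATP luminescence (BacTiter-Glo). Cells grown to mid-log in raffinose, induced in galactose at OD600=0.02, exposed to compound 24 hr at 30 deg C.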
FUS yeast rescue: suppressors of FUS proteinopathy in yeast | S. cerevisiae FUS-expressing, growth rescue, OD600, 24 h | Potency, µM (doses to about 76.6 µM), usual class: activators | 390,000 tested, 0.24% active | AID 1347120;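 also: plate controls were DMSO vehicle for no effect and reference control for full effect; nearly all actives have a fitted effect of over 55% in size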
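S. cerevisiae expressing FUS from galactose induction served as the toxicity model. Growth after 24hr at 30C, read as absorbance at 600 nm, indicates suppression of toxicity; compounds dosed at several concentrations.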
Mito fusion act: inhibitors of mitochondrial division or activators of mitochondrial fusion | 320,000 tested, 0.23% active | AID 485298 | S. cerevisiae fusion-defective mutant growth rescue, CellTiterGlo 48 h | Potency, µM (series often up to 46.1 µM), without a hit: at the top dose growth rescue (activation), hits mostly activators; also: % of control where 0% means no effect; nearly all actives have a fitted effect of over 45% in size
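S. cerevisiae fusion-defective temperature-sensitive mutants (e.g. fzo1-1, mgm1-5) grown 48 h at 37C in YPEG (ethanol/glycerol non-fermentable) medium with 23 nl compound per well; growth rescue read as CellTiterGlo luminescence.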
AT treatment: candidate therapy for ataxia-telangiectasia; F2112 A-T fibroblasts, KAP-1 phosphorylation AlphaLISA; neocarzinostatin DNA damage 30 min before lysis; Potency, µM (series often up to 57.5 µM), inactives show at the highest dose activation, hits mostly activators; 320,000 tested, 0.19% active; also: % of control where 0% means no effect; nearly all actives have a fitted effect of over 45% in size
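hTERT-immortalized A-T patient fibroblasts (F2112), 500 cells/well in OPTI-MEM, 1% FBS, got compounds for 60 min, then NCS for 30 min at 37C. Lysates were then assayed for phospho-KAP-1 by AlphaLISA (anti-pKAP1 donor, anti-KAP1 acceptor beads), 6 hr at 25C.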
Abeta yeast res: restores growth of yeast expressing A-beta42 peptide. yeast expressing A-beta42, growth rescue, OD600, 48 h; response scale: 0% DMSO, 100% iron-clioquinol control. Potency, µM (highest dose often 46.1 µM), most hits filed as activators. 410,000 tested, 0.063% active. AID 1347071; also: nearly all actives have a fitted effect of over 55% in size
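Yeast A-beta toxicity model in growth medium with pinned compounds, 48 h at 30 C; growth read as absorbance at 600 nm. Normalized to FeCl3/clioquinol equimolar mix (positive) and DMSO (negative).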
Starred values were filed as active, the others as inactive; i = inactive; ? = inconclusive; . = no result given; [ ] = another dose, or the depositor's remark. The list is not random: actives were taken first. Their share in the collection is about 2.4%. Calls follow the shape of the dose curve; as a rule, active = well fitted curve in the direction sought with a large enough effect; inconclusive = small, poorly fitted or top-dose-only effect, or another doubt; inactive = no such curve, though single readings can be large; an effect the other way counts as inactive or inconclusive. Potency is read from the fitted curve at half-maximal effect.

SMILES	aSyn rescue	TDP-43 yeast inh	FUS yeast rescue	Mito fusion act	AT treatment	Abeta yeast res
Cc1cc(/C=N/NC(N)=S)c(C)n1-c1ccc(Cl)cc1	2%	?	?	20%	4%	10µM*
O=C(Nc1nnc(-c2cccs2)s1)C1CC1	0%	-17%	i	4%	0%	i
Cc1ccc(CN(C(=O)COc2ccccc2Cl)c2ccccn2)o1	.	19%	i	.	.	i
Nc1cccc(Oc2c(F)c(F)c(Oc3cccc(N)c3)c(F)c2F)c1	-13%	5.6µM*	i	?	18%	i
CCc1ccc(NC(=O)CSc2nccn2-c2ccc(F)cc2)cc1	.	16µM*	i	.	.	?
Cc1ccc2ccc3cc(C(=O)N4CCN(c5ccccc5F)CC4)nc3c2[nH]1	3%	?	i	.	.	i
COc1ccc2c(c1)c1c(c(=O)n(-c3cccc(C)c3)c(=O)n1CC(=O)NCC1CCCO1)n2C (stereo not drawn)	.	?	i	.	.	i
CCN(CC)c1cc2c(cc1F)c(=O)c(S(=O)(=O)c1ccc(OC)cc1)cn2CC	.	8%	i	.	.	i
COc1ccc(OC)c(S(=O)(=O)N2CCC(C(=O)NCc3cccs3)CC2)c1	.	.	i	.	.	.
CCCCNC(=S)N1CCN(c2ccccc2Cl)CC1	2%	13µM*	i	-15%	3%	i
CC1Oc2ccccc2N(CC(=O)c2cccc(Cl)c2)C1=O (stereo not drawn)	15%	16µM*	i	11%	1%	i
CC(=O)C(C)Oc1ccc2c3c(c(=O)oc2c1C)CCCC3 (stereo not drawn)	2%	20µM*	i	1%	5%	i
COc1ccc(NS(=O)(=O)c2cc(NC(=O)CCNC(C)=O)ccc2N2CCCCC2)cc1	1%[1.84 µM]	1%	32µM*	-4%	6%	i
CCn1c(=O)c2sccc2n2c(CCCC(=O)N3CCN(c4ccc(OC)cc4)CC3)nnc12	.	14%	i	.	.	i
Cc1cccc(Cn2c(Cc3ccccc3)nc3ccccc32)c1	-2%	?	i	?	4%	i
Cc1noc(C)c1CSc1ccccc1C(=O)Nc1nccs1	1%	-8%	i	35µM*	10%	i
Clc1ccc(COn2c(-c3ccccc3)nc3ccccc32)cc1	-19%	18µM*	i	-1%	-1%	i
Cc1nn(Cc2ccccc2)c(C)c1/C=N/NC(=O)c1ccccc1O	0%	10%	i	5%	32µM*	i
CCN1C(=O)[C@H]2[C@H]3[C@H](O)[C@H](O)CC(=O)[C@@H]3CC[C@H]2C1=O	-6%	.	.	.	.	.
COC(=O)N1C(=O)[C@](c2ccsc2)(C(C)C)N1C(=O)OC	-5%	20µM*	i	2%	4%	i
COc1cccc(C2CC(=O)Nc3c2ccc(C)c3C)c1OC (stereo not drawn)	.	18µM*	i	.	.	i
COCCn1c(CCC(=O)O)ccc1-c1cccs1	11%	-18%	i	0%	-4%	i
CCCC1CCC2(CC1)CCC2OC(=S)Nc1ccccc1Br (stereo not drawn)	.	.	i	.	.	.
Cc1ccc(OCc2nc3ccccc3n2Cc2ccccc2Cl)cc1	.	0%	i	.	.	i
O=C(O)c1cccc(Nc2ncnc3sccc23)c1	-5%	-3%[9.22 µM]	i	?	3%	i
SMILES	aSyn rescue	TDP-43 yeast inh	FUS yeast rescue	Mito fusion act	AT treatment	Abeta yeast res
Cc1ccc2onc(CC(=O)N3CCN(c4ccc(F)cc4)CC3)c2c1	.	13µM*	i	.	.	i
CNS(=O)(=O)c1cccc(C(=O)OCc2cc(Cl)cc3c2OCOC3)c1	4%	?	i	13%	0%	i
Cc1ccc(CN[C@@H]2CC[C@@]34CCCN3C(=O)CCC[C@H]4C2)cc1	.	.	i	.	.	.
Cc1ccccc1C(=O)N(Cc1ccccn1)CC1CCCO1 (stereo not drawn)	.	.	i	.	.	.
CCCOc1ccc(-c2nc3ccccc3c(=O)o2)cc1	2%	10%	i	.	.	i
CNC(=S)/N=C/NOCc1ccc(Cl)cc1Cl	-21%	10µM*	i	-13%	2%	i
Cc1ccc(C2=CC(c3ccccc3C)n3c(nc4ccccc43)N2)cc1 (stereo not drawn)	.	10µM*	i	.	.	i
O=C(CN1N=C(C(F)(F)F)CC1(O)c1ccc([N+](=O)[O-])cc1)c1ccccc1 (stereo not drawn)	16%	16µM*	i	16µM*	2%	i
Cc1oc2c(c(C)cc3oc(=O)c(CC(=O)NCCc4ccccc4F)c(C)c32)c1C	.	6%	i	.	.	i
c1csc(-c2nc(N3CCOCC3)c3ccccc3n2)c1	-8%	-15%	i	-5%	1%	i
COc1ccc(/C=C2\Cc3ccccc3C2=O)cc1OC	16%	14%	i	-22%	5%	i
Cc1scc(-c2n[nH]c(=S)n2C(C)c2ccccc2)c1C (stereo not drawn)	-1%	35µM*	.	24%	-5%	i
C=C(C)Cn1c(SCC(=O)N/N=C(\C)c2ccc([N+](=O)[O-])cc2)nnc1-c1ccc(Br)cc1	.	.	i	.	.	.
C/C(=N\Nc1nc(C(C)(C)C)cs1)c1ccccc1	-26%	22µM*	i	-14%	32%	i
COc1ccc2oc(C)c(C(N)=O)c2c1	-9%	-11%	i	5%	-3%	i
COc1ccc(-c2nc3ccc([N+](=O)[O-])cc3[nH]2)cc1	11%	16%	i	16%	-1%	i
COC(=O)C[C@H]1CC[C@H]2[C@H](COc3ccc(NS(=O)(=O)c4ccccc4C)cc3C(=O)N2C)O1	.	.	i	.	.	.
CCCC[C@H]1C2CC(OC(=O)Nc3ccc4c(c3)OCO4)C(C2)[C@H]2CCCCN21 (stereo partly drawn)	.	.	i	.	.	.
Fc1ccc(NC(=S)Nc2nccs2)cc1	-12%	22µM*	i	0%	-1%	?
S=C(NCc1cccs1)Nc1ccc(Br)cc1Cl	-11%	35µM*	i	17%	0%	?
S=C(Nc1ccccc1)N1CCc2ccccc21	1%	13µM*	i	-14%	5%	?
